PPARg SRC1 recr: PPARgamma agonists recruiting SRC-1 coactivator, primary screen, biochemical; activation, % at 8 µM; PPARgamma-SRC-1 coactivator recruitment biochemical assay; 0.41% of 200,000 active; AID 631, 2007; in the data active = activation above about 19%;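 also: 0% = DMSO and 100% = reference agonist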
TR-FRET SRC-2 ct: TR-FRET signal artefacts, primary screen, artefact control for PPARgamma SRC-2 agonist project, biochemical; TR-FRET artefact counter-screen; active compounds read high; TR-FRET ratio at 8 µM; 0.4% of 200,000 active
PPARg SRC-2 ag: agonists of PPARg-SRC-2 recruitment, primary screen, biochemical, HTS. Peroxisome proliferator-activated receptor gamma (Homo sapiens), P37231. PPARgamma LBD-SRC-2 recruitment. activation, % at 8 µM. 0.34% of 200,000 active. AID 1032, 2008; in the data active = activation above about 22%;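 also: 0% = vehicle and 100% = reference agonist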
PPARg SRC3 recr: PPARgamma agonists recruiting SRC-3 coactivator, primary screen, biochemical; biochemical PPARgamma/SRC-3 coactivator recruitment assay; activation, % at 8 µM; 0.26% of 200,000 active; in the data active = activation above about 23%;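 also: 0% = DMSO and 100% = reference agonist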
SRC3 TRFRET art: TR-FRET detection interference compounds, artefact control for PPARgamma SRC-3 recruitment agonists, biochemical, TR-FRET ratio. 0.39% of 99,000 active. AID 1048, 2008. TR-FRET artefact counter-screen, PPARgamma/SRC-3 format; active compounds read high. TR-FRET ratio at 8 µM
SRC1 TRFRET art: TR-FRET detection interference compounds, primary screen, artefact control for PPARgamma SRC-1 recruitment agonists, biochemical, TR-FRET emission ratio; TR-FRET detection artefact counter-screen; active compounds read high; AID 1051, 2008; TR-FRET ratio at 8 µM; 0.34% of 99,000 active; in the data active = TR-FRET ratio above about 2300
The depositor's hits bear a star; . = not tested or not shown. An excerpt weighted towards active compounds, which were near 0.9% of everything screened. Rule as the data show it, unless noted: active = TR-FRET ratio above about 2000; inactive = the rest.

SMILES | PPARg SRC1 recr | TR-FRET SRC-2 ct | PPARg SRC-2 ag | PPARg SRC3 recr | SRC3 TRFRET art | SRC1 TRFRET art
CC(=O)c1cc(C(=O)N2CCc3c([nH]c4ccccc34)C2C2CCCCC2)[nH]n1 (stereo not drawn) | 5.2 | 1539 | -4.2 | -2.3 | 1490 | 1704
O=c1c([N+](=O)[O-])c(N2CCCC2)c2ccccc2n1-c1ccccc1 | 0.9 | 1547 | -4.0 | 4.1 | 1538 | 1926
COc1ccc(C2(CNC(=O)/C=C\c3ccco3)CCCC2)cc1OC | 40.8* | 1498 | 1.6 | -5.5 | . | .
O=[N+]([O-])c1ccc(O)c(-c2nc(-c3ccccc3)c(-c3cccs3)[nH]2)c1 | -1.1 | 1532 | 13.5 | 22.3 | . | .
O=C(NCc1ccccn1)c1cc(-c2ccc(-c3ccccc3)cc2)nc2ccccc12 | 2.5 | 1653 | 0.8 | -1.2 | 2387* | 1888
O=C1C2N=NN(CC(=O)N3N=C(c4ccccc4)CC3c3ccc([N+](=O)[O-])cc3)C2C(=O)N1c1ccccc1 (stereo not drawn) | -0.7 | 1541 | 2.2 | 1.3 | 1448 | 1714
O=S(=O)(/C=C/c1ccccc1)N1CCN(c2nc(-c3cccnc3)nc3ccccc23)CC1 | 5.3 | 1899 | 7.1 | 7.4 | 2270* | 2657*
CCN(CC)c1ccc(NC(=O)c2ccccc2F)cc1S(=O)(=O)Nc1ccccc1OC | 0.0 | 1726 | 3.5 | 4.7 | 2056* | 1982
COc1cccc(C(=O)Nc2ccc(-c3nc4ccccc4o3)c(O)c2)c1 | 2.7 | 2264* | 8.7 | -4.8 | . | .
CCOC(=O)C1CCN(C(=O)Cc2c(C(=O)O)n(C)c3ccccc23)CC1 | -2.9 | 1539 | -0.4 | 2.9 | . | .
c1cncc(-c2nc(N3CCOCC3)c3ccccc3n2)c1 | -12.4 | 1467 | -2.4 | 2.8 | . | .
CC1(C)CC(=O)C(Sc2ccccc2[N+](=O)[O-])=C(O)C1 | 11.4 | 1411 | -1.8 | 5.7 | 1560 | 1942
Cc1cccn2c(=O)c3cc(C(=O)NCCN4CCOCC4)c(=N)n(CCc4ccccc4)c3nc12 | 6.7 | 1506 | 6.4 | 27.9* | . | .
COc1cccc(CNC(=O)CSc2ccc(-c3cccs3)nn2)c1 | 6.3 | 1633 | 1.0 | 2.5 | 1878 | 1986
S=c1nc(-c2sccc2OCc2ccc(Cl)cc2Cl)[nH][nH]1 | 0.9 | 1607 | 13.1 | 6.3 | 1726 | 1744
COc1cccc(-c2csc(N3CCN(C(=S)Nc4cccc(Cl)c4)CC3)n2)c1 | 4.8 | 2562* | 9.1 | 13.9 | . | .
N#Cc1c(NC(=O)c2ccccc2Cl)n(Cc2ccccc2)c2nc3ccccc3nc12 | 20.6* | 1663 | 13.2 | 62.1* | 1498 | 1811
CCc1nnc(NC(=O)C(CC)c2ccccc2)s1 (stereo not drawn) | 0.4 | 1600 | -2.1 | 3.0 | 1659 | 1783
CC1=NNC(=O)C1CC(=O)N/N=C(\C)c1ccco1 (stereo not drawn) | 2.1 | 1775 | 5.8 | 2.0 | 1454 | 2343*
COc1cccc(-c2nc(-c3ccc(NC(=O)Cc4ccccc4OC)cc3)no2)c1 | -2.0 | 1985* | -4.5 | 0.0 | . | .
Cc1ccc(-c2csc(N/N=C/c3ccco3)n2)cc1 | -4.8 | 1751 | 3.1 | 8.8 | . | .
CC1(C)OC(=O)C(=Cc2ccc(-c3ccc(S(N)(=O)=O)cc3)o2)C(=O)O1 | -1.6 | 1382 | -5.2 | -1.0 | 1686 | 1707
N#CC1=C(S)N(c2ccccc2)C(c2ccc(-c3cccc(Cl)c3)o2)NC1=O (stereo not drawn) | 6.3 | 1822 | 9.6 | 4.3 | 1991 | 2388*
COc1cccc(NC(=O)Cc2nc(-c3ccccc3)sc2-c2ccc(C)cc2)c1 | 2.0 | 2590* | -6.4 | 3.0 | 3358* | 3241*
